Among the data in PubChem BioAssay (NCATS) are outcome values, retold here.

Results filed as inconclusive are left out. Calls of active or inactive are those of the source. Calls come from the whole dose curve; as a rule, active = well fitted curve in either direction with a large enough effect (not every such curve was filed as active); inconclusive = small, poorly fitted or top-dose-only effect, or another doubt; inactive = flat fitted curve, though single readings scatter.

The assay in a line: AP1 Signaling Pathway (AID 357).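 Note: ME-180 reporter cells stimulated with EGF at its EC50 level.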 To be noted: ME-180 (cervical carcinoma) AP-1-bla reporter, EGF-induced, beta-lactamase ratio, 5 h; series mostly up to 17.2 µM. The source says:
NCGC Assay Overview: Activator protein-1 (AP-1), a transcription factor, plays an important role in tumor genesis by regulating genes involved in cell proliferation, differentiation, apoptosis, and angiogenesis. AP-1 activity is induced by a complex network of signaling pathways that involves extracellular signals, such as growth factors. The AP-1 protein complex formed from c-Fos and c-Jun binding to the AP-1 response element results in transcriptional activation of genes containing such elements within their promoter. Low molecular weight molecules have been discovered and developed to modulate various components of these signaling pathways, for example, MAP kinase inhibitors. However, many points of pathway modulation remain untested due to the lack of chemical probes making this signaling locus of general interest. Using a beta-lactamase reporter-gene under control of the AP-1 response element, a cell-based assay [CellSensor(TM) AP-1-bla ME-180 developed by Invitrogen Corp.] was used to measure EGF-induced signaling. Library compounds were measured for their ability to modulate positively or negatively the action of EC50 EGF on reporter gene activity. Compounds were screened in a titration series in 1536-well format. Positive and negative modulators were identified based on the AC50 values derived from the screening data.
NCGC Assay Protocol Summary: 2500 cells/5uL in Opti-MEM medium containing 0.5% dialyzed FBS, 0.1 mM NEAA, 1 mM sodium pyruvate and 10 mM HEPES was dispensed into 1536-well plates and cells were cultured at 37 degrees Celsius overnight. […] After centrifugation at 1000 rpm for 2 seconds the plates were incubated at 37 degrees Celsius for 5 hours. 1 uL of CCF4-dye mixture was added to each well. After incubated at room temperature for 2.5 hours the plates were measured on an EnVision plate reader at Excitation 405nm, Emission1=460nm and Emission 2=530nm. The %Activity was determined from the ratio of 460nm/530nm.
Consider `NS(=O)(=O)c1ccc(C(=O)O)cc1`, for which the result was inactive. For `CCOC(=O)[C@H](CCc1ccccc1)N[C@@H](C)C(=O)N1CCC[C@H]1C(=O)O` the value was “inactive”.

In the case of `Nc1ccc(S(=O)(=O)c2ccc(N)cc2)cc1`, the result was inactive.

Take `NCc1ccc(S(N)(=O)=O)cc1`: the result was inactive.

As to `CC(=O)[C@@]1(O)CC[C@H]2[C@@H]3C[C@H](C)C4=CC(=O)C=C[C@]4(C)[C@@]3(F)[C@@H](O)C[C@@]21C`, the outcome was inactive. For `O=C(O)CCCc1ccccc1` the value was “inactive”; for `CC1CCc2cc(F)cc3c(=O)c(C(=O)O)cn1c23` (stereo not given), “inactive”; for `CN1CCCN=C1COC(=O)C(O)(c1ccccc1)C1CCCCC1` (stereo not given), “inactive”. With `CC1(C)S[C@@H]2[C@H](NC(=O)C(C(=O)O)c3ccccc3)C(=O)N2[C@H]1C(=O)O` (stereo not given in full), the result was inactive.

Take `Cc1cccc(Nc2ccccc2C(=O)O)c1C`: the result was inactive. Under `CCCCOC(=O)c1ccc(N)cc1` stands “inactive”; under `CCN(CC)CCc1nc(-c2ccccc2)no1`, “inactive”.

Consider `CC[N+](CC)(CC(=O)Nc1c(C)cccc1C)Cc1ccccc1`, for which the outcome was inactive. For `CCCCC1(COC(=O)CCC(=O)O)C(=O)N(c2ccccc2)N(c2ccccc2)C1=O` the value was “inactive”.

Turning to `COc1ccc2cc(CCC(C)=O)ccc2c1`, the result was inactive.

Regarding `CC(=O)N[C@@H](CC(C)C)C(=O)O`, the result was inactive. In the case of `NS(=O)(=O)c1cc2c(cc1C(F)(F)F)NCNS2(=O)=O`, the outcome was inactive.

As for `Cc1c(NC(=O)c2cccnc2)c(=O)n(-c2ccccc2)n1C`, the result was inactive.

On to `Cn1c(=O)c2c(ncn2CCO)n(C)c1=O`, for which the outcome was inactive. For `NC(N)=NS(=O)(=O)c1ccc(N)cc1` the value was “inactive”; for `CCN(CC)CCOC(=O)C(c1ccccc1)c1ccccc1`, “inactive”. Under `OC(CCN1CCCC1)(c1ccccc1)C1CCCCC1` (stereo not given) stands “inactive”; under `O=C(Cn1ccnc1[N+](=O)[O-])NCCO`, “inactive”; under `O=S1(=O)OC(c2ccc(O)cc2)(c2ccc(O)cc2)c2ccccc21`, “inactive”. Under `CC(C)=CCC/C(C)=C/CO` stands “inactive”; under `NC(=O)CC[C@@H](N)C(=O)O`, “inactive”; under `NC(N)=NCCN1CCCCCCC1`, “inactive”. In the case of `CC(=O)NS(=O)(=O)c1ccc(N)cc1`, the outcome was inactive.

As for `CCCNC(C)(C)COC(=O)c1ccccc1`, the result was inactive. Under `O=C(O)c1ccccc1C(=O)Nc1ccc(S(=O)(=O)Nc2nccs2)cc1` stands “inactive”; under `C[C@@H]1CCC[C@H](C)N1`, “inactive”.

As to `Cc1cc(C)nc(NS(=O)(=O)c2ccc(N)cc2)n1`, the outcome was inactive. For `CCc1cccc(CC)c1NC(=O)CN(CC(=O)O)CC(=O)O` the value was “inactive”; for `Cc1c(NC(C)C)c(=O)n(-c2ccccc2)n1C`, “inactive”; for `Cc1ncc(CO)c(CN)c1O`, “inactive”.

As for `CCS(=O)(=O)CCn1c([N+](=O)[O-])cnc1C`, the outcome was inactive. For `O=C(O)c1ccccc1OP(=O)(O)O` the value was “inactive”; for `CC(=O)SC[C@@H](Cc1ccccc1)C(=O)NCC(=O)OCc1ccccc1`, “inactive”.

`O=C(O)COC(=O)Cc1ccccc1Nc1c(Cl)cccc1Cl`: the outcome was inactive. Under `Cn1c([N+](=O)[O-])cnc1COC(N)=O` stands “inactive”.
